Unmarked numbers belong to inactive results.
The compounds below were run on HCC1569 (assay: H1.0 immunofluorescence intensity relative to DMSO (% of DMSO); higher = stronger H1.0 induction, active = 140 or more). Conditions: concentration: 10 µM; 24 h.
In short: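 Six fields per well were imaged at ×10 after the cells were fixed in 3.7% formaldehyde and stained with a rabbit anti-H1.0 antibody, an AlexaFluor 647 secondary and DAPI. The HCC1569 and TDF cells had been plated at 800 per well in 384-well plates (RPMI, 10% FBS) and treated in triplicate with compounds at 10 µM for 24 h at 37 °C. The values are the median of replicates of H1.0 nuclear intensity or cell number, as percent of the plate control. Smoothing for positional effects was applied to HCC1569 data.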
With `O=c1nc[nH]c2c1ncn2C1CCC(CO)O1` (stereo not drawn) [Didanosine] the H1.0 immunofluorescence intensity was 109. `NCCCC(=O)O` showed an H1.0 immunofluorescence intensity of 96.5. For `CNc1ncnc2c1ncn2C1OC(CO)C(O)C1O` (stereo not drawn) [N6-Methyladenosine], the H1.0 immunofluorescence intensity was 110. Work on `Brc1c(Br)c(Br)c2n[nH]nc2c1Br` [TBB - 4,5,6,7-Tetrabromobenzotriazole] yielded an H1.0 immunofluorescence intensity of 104. In the case of `Cn1c(=O)c2c(ncn2Cc2ccc(C(C)(C)C)cc2)n(C)c1=O`, the H1.0 immunofluorescence intensity is reported as 154 (active). With `O=C1Nc2cc(Br)ccc2C1=C1N=c2ccccc2=C1NO` [(2'Z,3'E)-6-Bromoindirubin-3'-oxime] the H1.0 immunofluorescence intensity was 171 (active). With `COc1ccc(C2CC(=O)c3c(O)cc(OC4OC(CO)C(O)C(O)C4OC4OC(C)C(O)C(O)C4O)cc3O2)cc1O` (stereo not drawn) [Neohesperidin] the H1.0 immunofluorescence intensity was 96.3. `CCCCCCCCCCCC=CCCCCCC(=O)O` [7(E)-Nonadecenoic acid] showed an H1.0 immunofluorescence intensity of 94.3. Compound `CCCCNC(=O)NS(=O)(=O)c1ccc(C)cc1` [Tolbutamide] has an H1.0 immunofluorescence intensity of 101. Compound `CCCCCC=CCC1OC1C(O)C=CCC=CCCCC(=O)O` (stereo not drawn) [Hepoxilin B3] has an H1.0 immunofluorescence intensity of 93.1. `CCN(CC)CCNC(=O)c1c(C)[nH]c(C=C2C(=O)Nc3ccc(F)cc32)c1C` [Sunitinib] was tested, and the H1.0 immunofluorescence intensity was 173 (active). `O=C(c1ccccc1)c1ccc(N2CCOCC2)cc1O` [DNA-PK Inhibitor V] gave an H1.0 immunofluorescence intensity of 109. For `CCN1CCN(C(=O)NC(C(=O)NC2C(=O)N3C(C(=O)O)=C(CSc4nnnn4C)CSC23)c2ccc(O)cc2)C(=O)C1=O` (stereo not drawn) [Cefoperazone acid], the H1.0 immunofluorescence intensity was 102.
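Further: TDF is a line of transformed human dermal fibroblasts of mesenchymal origin.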
